The text below walks through data of PubChem BioAssay.

Molecules are shown by their SMILES. The source made the active and inactive calls. Unless noted, how the calls were made is not given here.

In experiment [1] the test system is XIP peptide (Xip251-270) binding. Briefly: XIP fragment 251-270 binding compounds – biochemical, small-molecule microarray, fluorescence 635/667 nm, 0.1 µg/mL protein, primary screen (AID 1182). The settings on record: fluorescent protein binding, 635 nm, higher = more signal, called active from +8 up or from −8 down.
Experiment [2] concerns XIP peptide (Xip251-270). Briefly: compounds binding XIP fragment 251-270 – biochemical, small-molecule microarray, fluorescence 635/667 nm, 0.5 µg/mL protein, primary screen (AID 1183). The conditions noted are these: fluorescence 635 nm, higher = more signal.
Experiment [3] is described as follows: blood-stage malaria parasite viability loss – strain 3D7, DAPI fluorescence, 100 nL, primary screen (AID 1184).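 Further: parasites grown inside human red blood cells in medium with human serum.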 The settings on record: P. falciparum 3D7 growth, 3 d, higher = more signal.
Experiment [4] addresses Homeobox protein Hox-A13 (Mus musculus) (UniProt Q62424). Description: disruptors of Hoxa13 oligonucleotide interaction – biochemical, fluorescence polarization, labeled oligonucleotide, primary screen (AID 1185). The conditions noted are these: Hoxa13:DNA binding, 15 min, higher = more signal, called active from +8 up or from −8 down. In general terms: Polarisation of emitted light reports the rotation of a fluorescent probe.

A short description of experiment [5]: blockers of DNA damage checkpoint Chk1 activation – imaging, HeLa, hydroxyurea, phospho-Chk1 antibody, percent positive cells, primary screen (AID 1186). The conditions noted are these: hydroxyurea-induced phospho-Chk1 immunofluorescence imaging, higher = more signal.
The nature of experiment [6]: blockers of DNA damage checkpoint Chk1 activation – imaging, HeLa, hydroxyurea, phospho-Chk1 nuclear intensity, primary screen (AID 1187). The conditions noted are these: hydroxyurea-induced phospho-Chk1 immunofluorescence imaging, higher = more signal.

Chain of Homeobox protein Hox-A13 (Mus musculus) (Q62424 whole entry, looked up): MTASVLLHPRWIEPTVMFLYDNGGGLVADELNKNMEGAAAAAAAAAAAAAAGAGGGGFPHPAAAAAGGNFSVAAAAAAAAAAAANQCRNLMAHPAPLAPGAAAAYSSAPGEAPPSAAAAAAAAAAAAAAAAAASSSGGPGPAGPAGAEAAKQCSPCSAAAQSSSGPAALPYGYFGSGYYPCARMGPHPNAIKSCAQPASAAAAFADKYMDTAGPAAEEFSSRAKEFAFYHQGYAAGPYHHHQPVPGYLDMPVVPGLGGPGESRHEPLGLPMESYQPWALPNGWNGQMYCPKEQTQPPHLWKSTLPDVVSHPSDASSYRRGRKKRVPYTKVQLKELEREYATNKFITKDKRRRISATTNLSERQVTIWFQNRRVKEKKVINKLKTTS

In the case of `COCC(=C=CC[C@H](O)c1ccccc1OCCO)C[C@H](O)c1cc(Cl)cc(Cl)c1O`, the composite z-score is 0.549 (inactive) in experiment [1] and 0.736 in experiment [2]. The z-score in experiment [3] was -0.254; in experiment [4] it was -3.5 (inactive); in experiment [5], 1.36 (inactive); in experiment [6], 0.764 (inactive).

For the compound `COc1ccc([C@H]2OC[C@@H]3CC4(CC=CC4)C(=O)N32)cc1`, the figures for the composite z-score in experiment [1] and in experiment [2] were -0.302 (inactive) and 0.345, respectively. Also, the z-score in experiment [3] is 0.301; in experiment [4] it was -0.0645 (inactive); in experiment [5] it was 0.0257 (inactive); in experiment [6], -0.452 (inactive).

Turning to `CCCCC(=C=CC[C@@H](O)c1ccccc1OCCO)CCO`, the results for the composite z-score in experiment [1] and in experiment [2] were -0.247 (inactive) and 0.357, respectively. The z-score in experiment [3] is -1.6; in experiment [4], -3.19 (inactive); in experiment [5] it was 0.525 (inactive); in experiment [6] it was 0.585 (inactive).

Consider `COC(=O)C=C(CC(O)c1cccc(Cl)c1)OC` (stereo unspecified), for which the results for the composite z-score in experiment [1] and in experiment [2] were 0.633 (inactive) and 0.744, respectively. Besides, the z-score in experiment [3] was -0.0951; in experiment [4], -1.42 (inactive); in experiment [5] it was -1.22 (inactive); in experiment [6] it was -1.18 (inactive).

`C#CCNC(=O)[C@H](Cc1ccccc1)NC(=O)CCC(=O)O`: the composite z-score in experiment [1] was 0.234 (inactive); in experiment [2], -1.75. Further, the z-score in experiment [3] is -0.213; in experiment [4], -0.118 (inactive); in experiment [5], -0.482 (inactive); in experiment [6], -0.815 (inactive).

For the compound `COC(=O)[C@@]1(Cc2ccccc2)[C@H]2c3cc(C(=O)N4CCCC4)n(Cc4nc5ccccc5[nH]4)c3C[C@H]2CN1C(=O)c1ccccc1`, the composite z-score in experiment [1] was 1.33 (inactive); in experiment [2], 0.213. Besides, the z-score in experiment [3] is -1.65; in experiment [4], -3.97 (inactive); in experiment [5], -1.01 (inactive); in experiment [6], -0.881 (inactive).

In the case of `COc1ccc([Si](C)(C)[C@H]2[C@H](CC(=O)N3CCC[C@H]3CO)O[C@@]3(C(=O)N(Cc4cccc(N5C(=O)c6cccc7cccc5c67)c4)c4ccccc43)[C@@H]2C)cc1`, the results for the composite z-score in experiment [1] and in experiment [2] were 0.397 (inactive) and 0.674, respectively. The z-score was -1.72 in experiment [3], -3.25 (inactive) in experiment [4], -0.0887 (inactive) in experiment [5] and -0.429 (inactive) in experiment [6].

On to `O=C1C2C=CC(C(O)C3CCCCC3)N(Nc3ccc([N+](=O)[O-])cc3)C2C(=O)N1c1ccccc1` (stereo unspecified), for which the composite z-score is -0.375 (inactive) in experiment [1] and 0.526 in experiment [2]. The z-score in experiment [3] is -1.5; in experiment [4], -2.33 (inactive); in experiment [5] it was -0.0882 (inactive); in experiment [6], -0.177 (inactive).

On to `O=C1O[C@H](c2ccccc2)[C@H](c2ccccc2)N2[C@H]1[C@@H](C(=O)N1CCN(c3ncccn3)CC1)[C@]1(C(=O)Nc3ccc(C#CC4=CCCCC4)cc31)[C@H]2c1ccc(O)cc1`, for which the composite z-score was 0.28 (inactive) in experiment [1] and 0.815 in experiment [2]. Besides, the z-score in experiment [3] is -0.953; in experiment [4], 2.84 (inactive); in experiment [5] it was -0.329 (inactive); in experiment [6] it was -0.513 (inactive).

On to `C[C@]1(C(=O)NC2CC2)c2ccccc2C(=O)N(Cc2cc(C(F)(F)F)cc(C(F)(F)F)c2)[C@H]1c1ccc(CO)cc1`, for which the composite z-score in experiment [1] is 1.56 (inactive); in experiment [2], 0.849. For the same compound, the z-score in experiment [3] was -0.895; in experiment [4], -3.26 (inactive); in experiment [5] it was -0.66 (inactive); in experiment [6], -0.479 (inactive).

Consider `CC(C)c1ccc(NN2C(C(O)c3cc(C(F)(F)F)cc(C(F)(F)F)c3)C=CC3C(=O)N(c4ccccc4)C(=O)C32)cc1` (stereo unspecified), for which the results for the composite z-score in experiment [1] and in experiment [2] were 0.544 (inactive) and 0.641, respectively. The z-score was -0.764 in experiment [3], -3.49 (inactive) in experiment [4], 0.652 (inactive) in experiment [5] and 0.417 (inactive) in experiment [6].

As for `Cc1ccc(S[C@]2(C(=O)NCC(F)(F)F)CC(=O)N(C(C)C)[C@@H]2c2ccc(CO)cc2I)cc1`, the composite z-score in experiment [1] is -0.268 (inactive); in experiment [2], -0.467. In addition, the z-score in experiment [3] is -0.181; in experiment [4], -2.7 (inactive); in experiment [5], 0.295 (inactive); in experiment [6] it was 0.84 (inactive).

Regarding `[N-]=[N+]=NCc1ccccc1C[C@@]1(C(=O)NCC(O)CO)N=C(c2ccc(OCCCO)cc2)O[C@@H]1c1ccccc1N=[N+]=[N-]` (stereo partly specified), the composite z-score is 1.78 (inactive) in experiment [1] and 0.384 in experiment [2]. In addition, the z-score in experiment [3] was -2.37; in experiment [4] it was -1.72 (inactive); in experiment [5], -0.0225 (inactive); in experiment [6] it was 0.105 (inactive).

Take `COC(=O)[C@@]1(Cc2ccccc2)[C@H]2c3cc(C(=O)N(C)C)n(CCSCCO)c3C[C@H]2CN1C(=O)c1ccccc1`: the composite z-score in experiment [1] is 0.115 (inactive); in experiment [2], 0.443. In addition, the z-score in experiment [3] was -0.522; in experiment [4], -4.76 (inactive); in experiment [5], 0.585 (inactive); in experiment [6], 0.248 (inactive).

Consider `COCCCN1C(=O)[C@@]2(c3ccc([N+](=O)[O-])cc3)CC(=O)N(C3CCCCC3)[C@@H]2c2ccc(CO)cc21`, for which the figures for the composite z-score in experiment [1] and in experiment [2] were 0.0996 (inactive) and 0.154, respectively. For the same compound, the z-score was -0.599 in experiment [3], -0.329 (inactive) in experiment [4], 0.0889 (inactive) in experiment [5] and 0.133 (inactive) in experiment [6].

In the case of `C[N+](C)(C)CCCC[C@@H]1NC(=O)[C@@H]2C[C@H](C(=O)NCCCCCN)[C@H](c3cccc(OCCO)c3)N2C1=O`, the composite z-score in experiment [1] was -0.442 (inactive); in experiment [2], 0.572. The z-score in experiment [3] was 0.137; in experiment [4] it was -3.6 (inactive); in experiment [5] it was -0.86 (inactive); in experiment [6], -0.231 (inactive).

Turning to `O=C1NC(=O)C2C1C=CC(C(O)c1cccc3ccccc13)N2Nc1ccccn1` (stereo unspecified), the figures for the composite z-score in experiment [1] and in experiment [2] were -0.219 (inactive) and 0.395, respectively. For the same compound, the z-score in experiment [3] is 0.181; in experiment [4] it was -1.71 (inactive); in experiment [5], -0.146 (inactive); in experiment [6] it was -0.382 (inactive).

For `COC(=O)[C@@]1(Cc2ccc(F)cc2)[C@@H]2[C@@H](CC(=O)[C@H]2CC(=O)C(=O)N(C)C)CN1C(=O)c1ccccc1`, the composite z-score is 0.502 (inactive) in experiment [1] and 0.588 in experiment [2]. The z-score in experiment [3] was -1.11; in experiment [4], -3.94 (inactive); in experiment [5], 0.0598 (inactive); in experiment [6], 0.186 (inactive).

On to `O=C(C1N=C(c2ccc(OCCCO)cc2)N(c2ccccc2)O1)N1CCOCC1` (stereo unspecified), for which the composite z-score was 0.254 (inactive) in experiment [1] and 0.206 in experiment [2]. Also, the z-score is -0.277 in experiment [3], -2.88 (inactive) in experiment [4], -0.554 (inactive) in experiment [5] and -0.262 (inactive) in experiment [6].

For the compound `CC(C)c1ccc(NN2C(C(O)C(c3ccccc3)c3ccccc3)C=CC3C(=O)N(c4ccccc4)C(=O)C32)cc1` (stereo unspecified), the composite z-score in experiment [1] is 0.234 (inactive); in experiment [2], 0.739. The z-score in experiment [3] was -0.536; in experiment [4], -2.67 (inactive); in experiment [5], 0.286 (inactive); in experiment [6] it was 0.207 (inactive).

On to `CCN(CC)c1ccc(N2CC=CC34O[C@@H]5/C=C\CCC(C)OC(=O)C5[C@H]3C(=O)N(C(CO)C(C)C)[C@@H]4C2=O)cc1` (stereo partly specified), for which the composite z-score in experiment [1] was 0.0003 (inactive); in experiment [2], -0.431. Moreover, the z-score in experiment [3] is -0.214; in experiment [4], -6.03 (inactive); in experiment [5] it was 0.0858 (inactive); in experiment [6], 0.0174 (inactive).
